SMILES strings stand for the structures. Out of some 63,000 compounds screened, about 1,100 (1.7%) were called active. The sample as a whole holds a higher share of actives than the screen did. Entries with a potency or affinity are not part of this list. Values without a mark were called inactive.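 The calls were made as follows: active = compounds whose percent cytotoxicity in the single-dose primary screen, scaled between solvent and toxic-drug controls, exceeds 50; inactive = the rest.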

This test can be described thus: cytotoxicity in KRAS-transformed pancreatic duct cells, primary screen, cell-based, fluorescence, HTS (AID 431).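 Also: 0% = DMSO solvent wells and 100% = doxorubicin-treated wells.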 The conditions noted are these: HPDE-C7K KRASV12 cells, Alamar Blue viability, 48 h; at 10 µM; stronger effect = higher value. (Resazurin is reduced to fluorescent resorufin, in cell work by metabolically active cells.)
On to `COc1ccc(C(CC(=O)O)NS(=O)(=O)c2ccc(C)cc2)cc1OC` (stereo not drawn), for which the cytotoxicity was -5.1%.
Regarding `Cc1c(NC(=O)c2ccccc2N)cccc1C(=O)O`, the cytotoxicity was 6.3%.
As for `C=CCn1c(SCC(=O)Nc2c(C)cccc2C)nnc1-c1cnccn1`, the cytotoxicity was -10%.
Consider `O=C(CSc1nc2ccccc2c(=O)n1Cc1ccco1)NCc1ccccc1`, for which the cytotoxicity was 58.5% (active).
As for `c1ccc2c(c1)CCN2CCN1CCc2ccccc21`, the cytotoxicity was 1.1%.
As for `COc1cc(S(=O)(=O)N2CCC(N3CCCCC3)CC2)ccc1-n1cnnn1`, the cytotoxicity was 12.7%.
`COc1cccc(OCc2nc3ncc(Br)cc3[nH]2)c1`: the cytotoxicity is 64.8% (active).
Regarding `Nc1cc(C(=O)N2CCCC2)cc(C(=O)N2CCCC2)c1`, the cytotoxicity was 6.7%.
Regarding `CCC(C)[C@@H](C(=O)Nc1ccc(OC)c(OC)c1)N1Cc2ccccc2C1=O` (stereo partly drawn), the cytotoxicity was -0.4%.
As for `COc1ccc(-c2noc(COc3ccc(C)c(C)c3)n2)cc1OC`, the cytotoxicity was 4.5%.
`Cc1ccc(Oc2ccc(NC(=O)c3ccco3)cc2)cc1`: the cytotoxicity is 84.2% (active).
For `COc1cc(NS(=O)(=O)c2ccc(C)cc2C)cc(OC)c1OC`, the cytotoxicity was 30.3%.
`CCc1ccc2c(c1)C(C)=CC(C)(C)N2`: the cytotoxicity is -4.3%.
The same measure for `O=C(c1ccco1)N1CCN(c2ncnc3c2[nH]c2ccc(Br)cc23)CC1`: 10%; for `CCOC(=O)c1[nH]c(C)c(/C(O)=C2\C(=O)C(=O)N(CCCn3ccnc3)C2c2ccncc2)c1C` (stereo not drawn): 11.3%; for `OC(CNCc1ccco1)Cn1c2ccccc2c2ccccc21` (stereo not drawn): 40.9%.
For the compound `Cc1ccc(CN2CC34C=CC(O3)C(C(=O)NCc3ccc5c(c3)OCO5)C4C2=O)cc1` (stereo not drawn), the cytotoxicity is -15.5%.
On to `CCCCOc1cc(C)nc(NCc2ccccc2)n1`, for which the cytotoxicity is -11.6%.
For `N#CC1=C2SCN(Cc3ccccc3)CN2C(=O)CC1c1cccs1` (stereo not drawn), the cytotoxicity was -0.4%.
As to `CCNc1nc(Oc2ccc(=O)n(-c3ccccc3)n2)nc(N2CCOCC2)n1`, the cytotoxicity is 4.3%.
The same measure for `Cc1cc(C)nc(SC2=CS(=O)(=O)c3ccccc32)n1`: 2.9%; for `CCn1c2ccccc2c2nnc(SCCCn3c(=O)[nH]c4ccccc43)nc21`: 2.7%.
In the case of `CCOc1ccccc1N1CCN(c2nc3ccccc3nc2C(C#N)C(=O)OC)CC1` (stereo not drawn), the cytotoxicity is 50.6% (active).
Regarding `CCn1c2ccccc2c2cc(/C=N/n3cnnc3)ccc21`, the cytotoxicity was 16.2%.
As for `CCN(CC)S(=O)(=O)c1ccc(NC(=O)Cn2cnc3ccccc3c2=O)cc1`, the cytotoxicity was -6.7%.
With `O=c1[nH]c(Nc2ccccc2)cc2ccccc12`, the cytotoxicity was 0.6%.
For `N=c1c(C(=O)NC2CCCC2)cc2c(=O)n3ccccc3nc2n1CCN1CCOCC1`, the cytotoxicity was -8.1%.
With `Cc1nc2c(c(=O)n1CCC1=CCCCC1)c1nc3ccccc3nc1n2/N=C/c1ccco1`, the cytotoxicity is 63.1% (active).
As for `Cc1ccc(Cn2c(CN3CC(C)OC(C)C3)nc3c2c(=O)n(C)c(=O)n3C)cc1` (stereo not drawn), the cytotoxicity was -6.7%.
With `CC1(C(=O)O)CC(C)(C(=O)O)CC(C)(C(=O)O)C1` (stereo not drawn), the cytotoxicity was -1.4%.
Consider `Cc1cc(=O)[nH]c(SCC(=O)N2CCN(C(c3ccccc3)c3ccccc3)CC2)n1`, for which the cytotoxicity was -3.1%.
On to `COc1cccc(-c2nc(CS(=O)(=O)CC(=O)NCCC(C)C)c(C)o2)c1`, for which the cytotoxicity is 2.6%.
Regarding `Cc1ccc(S(=O)(=O)NC2CCOC(C)(C)C2)cc1` (stereo not drawn), the cytotoxicity was -15.4%.
Turning to `Cn1nc(-c2ccc(Cl)cc2)c2cc(C(=O)N3CCN(c4ccccn4)CC3)sc21`, the cytotoxicity is -7.2%.
`Oc1ccccc1-c1nc(NCCN2CCOCC2)c2ccccc2n1`: the cytotoxicity is 59.3% (active).
On to `CCOC(=O)c1cccc(NC(=O)CSc2nnc(COc3ccccc3)n2CC)c1`, for which the cytotoxicity is -20.1%.
Take `COc1cccc(-c2nc(NC(C)(C)C)c3ccccc3n2)c1O`: the cytotoxicity is 20.9%.
As for `COc1ccc(OC)c(Nc2nc(-c3ccc(O)c(O)c3)cs2)c1`, the cytotoxicity is 59.5% (active).
Consider `CCOC(=O)N1CCN(C(=O)CCS(=O)(=O)c2ccc(Br)s2)CC1`, for which the cytotoxicity was -3.8%.
For `CCOC(=O)c1cnc(SCC(=O)Nc2sc(C)c(C)c2C#N)nc1N`, the cytotoxicity is -2.2%.
Regarding `CCNC(=O)C1CC(=O)N(Cc2ccc3c(c2)OCO3)C(=Nc2ccc(OCC)cc2)S1` (stereo not drawn), the cytotoxicity is 10%.
The same measure for `CC1(C)CC(=O)c2cc(C(=O)N3CCN(CCO)CC3)c(=O)n(-c3ccc(Cl)cc3)c2C1`: -8.4%; for `O=C(CCN1C(=O)C2C3C=CC(C3)C2C1=O)NCc1cccnc1` (stereo not drawn): -6.8%; for `Cc1ccc(-c2cc(-c3ccc(F)cc3)nc(N)c2C#N)o1`: 4.4%.
For `CCc1nc(N2CCOCC2)c(C#N)c2c1CCCC2`, the cytotoxicity was -2.9%.
On to `CC1CCN(C(=O)CSc2nc(N)cc(N)n2)CC1`, for which the cytotoxicity was -11.1%.
As to `Cc1ccc2nc(-c3cccc(NC(=O)c4ccco4)c3)[nH]c2c1`, the cytotoxicity is 65.5% (active).
For the compound `N#CC(C(=O)NCc1ccccc1)c1nc2ccccc2nc1N1CCCC1` (stereo not drawn), the cytotoxicity is 8.4%.
Next, `COC(=O)c1c(NC(=O)c2cccs2)sc2c1CCC(C)C2` (stereo not drawn): 5.5%; `Cc1oc(-c2cccs2)nc1CS(=O)CC(=O)NCCCOC(C)C` (stereo not drawn): -12.2%.
Turning to `CC(C)(C)c1cc(NC(=O)c2cccnc2)no1`, the cytotoxicity is -7.8%.
With `Cc1ccc(NC(=O)Cn2c(=O)n(Cc3ccco3)c(=N)c3c4c(sc32)COC(C)(C)C4)cc1`, the cytotoxicity was 23%.
Next, `O=S(=O)(Nc1ccc2c(c1)nc1n2CCN(Cc2ccccc2)C1)c1ccc(Cl)cc1`: 51.1% (active).
Take `Cn1c(=O)c2c(SCc3cccnc3)nc(C3CC3)nc2n(C)c1=O`: the cytotoxicity is -15.9%.
Regarding `CCn1cc(C(=O)NCCCN(C)C)c(=O)c2cc(F)c(N3CCN(C)CC3)cc21`, the cytotoxicity was -0.3%.
Next, `COc1ccc(C2C3=C(CC(c4ccco4)CC3=O)Nc3ccccc3N2C(C)=O)cc1` (stereo not drawn): -5.9%; `CC1CCN(c2nc(-c3ccc(F)cc3)cc(C(F)(F)F)n2)CC1`: -19.1%.
As to `CCOC(=O)C1CCN(c2cc(=O)n(Cc3ccc(F)cc3)c(=O)[nH]2)CC1`, the cytotoxicity is -12.8%.
On to `CC(=O)N1CCc2cc(S(=O)(=O)NC(CC(C)C)C(=O)Nc3ccc4c(c3)OCCO4)ccc21` (stereo not drawn), for which the cytotoxicity is 7.7%.
`O=C(CSc1nn(-c2ccccc2)c(=S)s1)Nn1cnnc1`: the cytotoxicity is -11.8%.
Take `CCOc1ccc(Nc2cc(C)nc(-n3nc(C)cc3C)n2)cc1`: the cytotoxicity is 40.7%.
`COc1ccc(NS(=O)(=O)c2ccc(NS(C)(=O)=O)cc2)cc1`: the cytotoxicity is -20.7%.
As to `CC1CCCN(S(=O)(=O)c2cccc(-c3cn4cccnc4n3)c2)C1` (stereo not drawn), the cytotoxicity is -3%.
As for `O=C(Nc1nccs1)c1ccc(COc2ccc(F)cc2)o1`, the cytotoxicity was 5%.
As for `O=C(CCC1COc2ccccc2O1)Nc1ncccc1O` (stereo not drawn), the cytotoxicity is -11.8%.
Turning to `C=C(c1ccc(O)cc1)c1ccc(O)cc1`, the cytotoxicity is 12.5%.
Regarding `Cc1ccc(S(=O)(=O)C(C#N)c2nc3ccccc3nc2N2CCCC2)cc1C` (stereo not drawn), the cytotoxicity was 56.7% (active).
Consider `CCNC(=O)N1C(=O)C2(OCCO2)c2ccccc21`, for which the cytotoxicity is -11.6%.

For the origin of these results see PubChem BioAssay AID431 (Sanford-Burnham Center for Chemical Genomics, 2006).
